FLuc counter: qHTS profiling assay for firefly luciferase inhibitor/activator using purifed enzyme and Km concentrations of substrates (counterscreen for miR-21 project) | AID 588342, 2011 | purified FLuc, Km substrates, luminescence inhibition | 360,000 tested, 6.9% active | Potency, µM (doses to about 57.5 µM), for the others: at the top dose activity change, negative = inhibition, hits mostly inhibitors | Luciferin 4-monooxygenase (Photinus pyralis), P08659;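 further: plate controls were vehicle for no effect and reference inhibitor for full effect; nearly all actives have a fitted effect of over 55% in size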
Target sequence (P08659 whole entry, looked up): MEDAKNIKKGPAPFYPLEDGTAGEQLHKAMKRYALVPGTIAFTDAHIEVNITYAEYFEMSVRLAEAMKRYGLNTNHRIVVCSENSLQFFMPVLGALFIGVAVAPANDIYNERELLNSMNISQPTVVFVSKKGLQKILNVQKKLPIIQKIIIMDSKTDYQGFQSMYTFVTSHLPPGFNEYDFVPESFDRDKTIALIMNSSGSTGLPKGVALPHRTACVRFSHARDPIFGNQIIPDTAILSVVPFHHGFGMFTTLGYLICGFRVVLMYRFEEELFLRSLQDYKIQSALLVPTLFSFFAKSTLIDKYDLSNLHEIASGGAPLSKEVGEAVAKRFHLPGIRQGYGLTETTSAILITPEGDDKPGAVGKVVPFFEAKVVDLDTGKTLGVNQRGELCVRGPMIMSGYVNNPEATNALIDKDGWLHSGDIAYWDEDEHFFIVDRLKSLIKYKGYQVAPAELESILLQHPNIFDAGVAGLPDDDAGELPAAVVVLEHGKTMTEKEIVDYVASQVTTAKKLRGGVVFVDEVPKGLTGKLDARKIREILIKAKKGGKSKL
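Purified P. pyralis luciferase, 10 nM final, with Km-level 10 uM D-luciferin and 10 uM ATP in 50 mM Tris acetate pH 7.5, 10 mM Mg acetate, 0.01% Tween-20, 0.05% BSA; 6-point qHTS titration about 60 µM downward; luminescence read.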
ELG1 genotox: qHTS screen for small molecules that induce genotoxicity in human embryonic kidney (HEK293T) cells expressing luciferase-tagged ELG1; HEK293T ELG1-luciferase reporter, luminescence, 16 h; Potency, µM (series often up to 46 µM), for the others: at the highest dose activity change, positive = activation, hits mostly activators; 330,000 tested, 1.3% active; further: % of control where 0% means no effect; nearly all actives have a fitted effect of over 60% in size
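ELG1-luciferase HEK293T cells, 2,000/well; compound pinned in; 16 hr, 37 °C, 5% CO2; ONE-Glo, 30 min RT; luminescence on CCD imager.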
SMN2 splice up: qHTS Assay for Enhancers of SMN2 Splice Variant Expression | HEK293 SMN2-luciferase splicing reporter, luminescence, 30-36 h | Potency, µM (doses to about 46.1 µM), for inactives: at the highest dose activity change, positive = activation, actives largely listed as activators | 210,000 tested, 2.8% active | AID 1458, 2008; further: % of control where 0% means no effect; nearly all actives have a fitted effect of over 55% in size
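HEK293 cells carry an SMN2 […]–luciferase reporter in which exon 7 inclusion puts luciferase in frame. Cells were plated 10-12 h before compound addition, then incubated 30-36 h at 37C. ONE-Glo luminescence was read; sodium butyrate at 4.5 mM final served as control.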
Luc counter: Counterscreen for Luciferase (Kinase-Glo TM) Inhibition; Luciferin 4-monooxygenase (Photuris pensylvanica), Q27757; AID 1379, 2008; 200,000 tested, 0.28% active; Kinase-Glo luciferase, ATP luminescence, 8 min; Potency, µM (titrated, usually from 38.3 µM), without a hit: at the highest dose activity change, negative = inhibition, most hits filed as inhibitors; further: on the % scale 0 is the no-effect control and ±100 the full control effect; nearly all actives have a fitted effect of over 60% in size
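Recombinant Kinase-Glo luciferase, 10 uM ATP (linear range), luciferin; imidazole pH 7.2 / KCl / MgCl2 / Tween / BSA buffer; 8 min RT; luminescence.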
NPC1 promoter act: qHTS Assay for NPC1 Promoter Activators; Huh7 NPC1 promoter luciferase reporter, 24 h; Potency, µM (top dose mostly 9.22 µM), for inactives: at the top dose activation, hits mostly activators; 320,000 tested, 2.4% active; AID 485313, 2010; further: % of control where 0% means no effect; nearly all actives have a fitted effect of over 60% in size
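In 1536-well qHTS, Huh7 cells harboring an NPC1 promoter–luciferase construct received compound for 24 h; activation was quantified by luminescence following luciferase reagent addition.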
Rab9 promoter act: qHTS Assay for Rab9 Promoter Activators. Huh7 Rab9 promoter-luciferase reporter, luminescence, 24 h. Potency, µM (titrated, usually from 9.22 µM), inactives show at the highest dose activation, negative = inhibition, actives largely listed as activators. 320,000 tested, 2.8% active. AID 485297, 2010; further: % of control where 0% means no effect; nearly all actives have a fitted effect of over 60% in size
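Huh7 cells stably carrying Rab9 promoter–luciferase reporter, plated 1500 cells/well, compound added after 2 h and incubated 24 h at 37 °C; luciferase luminescence then read after 10 min with detection reagent.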
The depositor's hits bear a star; ? = inconclusive; . = no result given; [ ] = remark or other dose. Compounds with a hit are over-represented: about 7.3% of the library has one in this group of screens. The call rests on the fitted dose curve; in most records, active means well fitted curve in the direction sought with a large enough effect; inconclusive means small, poorly fitted or top-dose-only effect, or another doubt; inactive means no such curve, though single readings can be large; an effect the other way counts as inactive or inconclusive. Potency means the concentration at half of the fitted maximal effect.

SMILES | FLuc counter | ELG1 genotox | SMN2 splice up | Luc counter | NPC1 promoter act | Rab9 promoter act
C/C(=N\O)c1cccc[n+]1Cc1ccccc1 | . | . | -4%[9.22 µM] | -4%[7.66 µM] | . | .
CCc1cc(C(=O)O)c(NC(=O)c2cc(OC)c(OC)c(OC)c2)s1 | 8.5µM* | ? | -33% | 2% | -1% | -1%
COc1ccc(S(=O)(=O)c2c(SC)nn(CC(=O)Nc3ccc(C)c(Cl)c3)c2N)cc1 | -1% | . | . | . | . | .
COc1ccc2c(CNCCc3ccc(SC)cc3)c(C(=O)O)n(Cc3ccc(F)cc3)c2c1 | -1% | . | . | . | . | .
Cc1nn(-c2ccccc2)c(Cl)c1/C=N/NC(=O)c1ccco1 | 3.8µM* | ? | 22µM* | 2% | 3.2µM* | 2.5µM*
CCN(CC)CCCCn1c(-c2ccccc2)nc2c(NCCOC)nc(C)nc21 | . | . | -1% | -2% | . | .
CCOc1ccc2nc(N3CCC(C(=O)Nc4c(C)cccc4C)CC3)sc2c1 | -13% | . | -4% | . | . | .
CNC(=O)c1c(NC(=O)c2nc3ccccc3s2)sc2c1CCC2 | 5.4µM* | 4.6µM* | 13µM* | -3% | ? | 2µM*
Oc1ccccc1/C=N/Nc1ccccc1 | 7.6µM* | ? | -4% | -8% | -3% | 26%
c1ccc2sc(SCSc3nc4ccccc4s3)nc2c1 | ? | 9% | -1%[9.22 µM] | -8%[7.66 µM] | 12% | 6%
COc1ccc(C2Nc3ccccc3C(=O)N2c2ccccc2)cc1Cn1cc([N+](=O)[O-])cn1 (stereo not drawn) | -3% | -4% | 3% | 4% | 2% | -4%
O=c1c2oc3ccccc3c2n(Cc2ccc(Cl)cc2)c(=O)n1Cc1ccccc1 | -2% | . | . | . | . | .
COc1cccc(-c2cc(C(=O)N3C(C)CCCC3C)no2)c1 (stereo not drawn) | 11µM* | 7.1µM* | 14µM* | -5% | 5µM* | 3.2µM*
COC(=O)c1cc(NC(=O)c2cc3ccccc3o2)cc(C(=O)OC)c1 | ? | -8% | . | . | -4% | 10%
CCOC(=O)c1cc(-c2ccccc2)n(CCCC(=O)Nc2cc(C)ccc2OC)c1C | 3% | . | . | . | . | .
COc1cc([N+](=O)[O-])ccc1N1C(=O)C2C3C=CC(C4CC34)C2C1=O (stereo not drawn) | 13µM* | -3% | -14% | 2% | -10% | 0%
CCOC(=O)C1CCC(CN(Cc2c(Cl)cccc2Cl)S(=O)(=O)c2ccc(Cl)cc2)CC1 (stereo not drawn) | 0% | . | . | . | . | .
Cc1ccc(-c2cn(-c3ccccc3)c(SCC(=O)NC3CCS(=O)(=O)C3)n2)cc1C (stereo not drawn) | ? | ? | ? | 3% | 3.2µM* | 2µM*
COc1ccc(NCc2nnc(SCC(=O)Nc3cc(C(F)(F)F)ccc3Cl)o2)cc1 | 17µM* | -1% | 6% | -5% | -2% | -3%
CC(C)c1ccc(/C=N/NC(=O)c2c(Cl)cnn2C)cc1 | 0.67µM* | 18µM* | 8.9µM* | -12% | 3.2µM* | 2.8µM*
CCOc1ccc(Nc2c(S(=O)(=O)c3ccc(Cl)cc3)cnc3ccc(OCC)cc23)cc1 | 4% | . | -18% | . | . | .
CCc1c(C)[nH]n(-c2nc(-c3ccccc3)cs2)c1=O | ? | 4% | -24% | -3% | 8% | 3%
O=C(COc1ccc(Br)cc1Cl)Nc1ncn[nH]1 | 2.1µM* | . | ? | . | . | .
CC1Cc2cc(/C(O)=C3/C(=O)C(=O)N(CCN4CCOCC4)C3c3cccc(O)c3)ccc2O1 (stereo not drawn) | 21µM* | 25% | 6% | -2% | -2% | 0%
CC(=O)Nc1ccc2nc(NC(=O)c3cccs3)sc2c1 | 2.1µM* | ? | . | . | 0.63µM* | 0.32µM*
SMILES | FLuc counter | ELG1 genotox | SMN2 splice up | Luc counter | NPC1 promoter act | Rab9 promoter act
CCN(CC)S(=O)(=O)c1ccc(C(=O)Oc2ccc3c(c2)OCO3)cc1 | -1% | 2% | 2% | -1% | 0% | 1%[1.84 µM]
CCOC(=O)c1c(NC(=O)c2ccncc2)sc(C)c1C | -11% | -5% | -2% | 0% | -11% | -3%
COc1ccc(/C=N/NC(=S)Nc2ccccc2)cc1 | 11µM* | ? | 10µM* | -4% | ? | 4µM*
Cn1nc(C(=O)OCC(=O)c2ccc[nH]2)c2ccccc2c1=O | -1% | 2% | 6% | 0% | -2% | -2%
CC(=O)Nc1ccc(C(=O)Nc2cccc(-c3cnc4ccccc4n3)c2)cc1 | 0% | 17% | -21% | -2% | -16% | 1%
CC1(C(=O)NCCN2CCOCC2)C=CCN1C(=O)c1ccccc1 (stereo not drawn) | 24µM* | 17% | ? | -3% | 12% | 28%
Cc1ccc(C(=O)COC(=O)c2cc(Cl)nc3ccccc23)cc1C | 15µM* | 0% | -6% | -3% | -6% | -7%
Cn1cnnc1SCC(=O)Nc1sc2c(c1C#N)CCCCC2 | 27µM* | 7% | -17% | -1% | 10% | 11%
COc1ccc2nc(NC(=O)Nc3cccc4ccccc34)sc2c1 | ? | 16% | ? | 0% | 22% | ?
Cc1c(C(=O)NC2CCC(C)CC2)oc2ccccc12 (stereo not drawn) | 9.5µM* | ? | . | . | 3.2µM* | 2.8µM*
O=c1[nH]c2ccc(F)cc2[nH]c1=O | -1% | 0% | 2% | 1% | -4% | 0%
CCC1(c2ccc(F)cc2)NC(=O)N(CC(=O)Nc2ccc(-c3nc4ccc(C)cc4s3)cc2)C1=O (stereo not drawn) | 3.4µM* | ? | 4µM* | -4% | 2.8µM* | 1.4µM*
Cc1c(-c2nc(-c3ccncc3)no2)cccc1[N+](=O)[O-] | -15% | 4% | . | . | 26% | 22%
CC(=O)c1ccc(NC(=O)c2cnn3ccccc23)cc1 | 5.4µM* | 1.3µM* | -37% | -14% | 0.35µM* | 0.35µM*
CCOC(=O)C1CCN(c2ncnc3c2nc2n3CCCCC2)CC1 | -1% | . | . | . | . | .
Fc1ccc(-n2nnc(-c3nccs3)n2)cc1 | 3.4µM* | 3.7µM* | . | . | 0.5µM* | 0.5µM*
CCOC(=O)c1c(C)[nH]c(C)c1S(=O)(=O)N1CCCC(C(=O)N2CCN(c3ccc(Cl)cc3)CC2)C1 (stereo not drawn) | -5% | . | . | . | . | .
CCOC(=O)C1CCN(C(=O)Cn2nc(CC)n3c(cc4sccc43)c2=O)CC1 | -11% | . | -6% | . | . | .
O=C(c1csc(Nc2ccccc2Cl)n1)N1CCCC1 | ? | 20% | 13µM* | 2% | ? | ?
Cc1ccc(S/C=C\C(=O)c2ccccc2)cc1 | 0.13µM* | 18µM* | -3% | -22% | 10% | 11%
COc1ccc(CNC(=O)c2ccc(NC(=O)N3CCCCc4ccccc43)cc2)c(OC)c1 | -16% | . | . | . | . | .
COc1cccc(/C=N/Nc2cc(N3CCOCC3)ncn2)c1O | 8.5µM* | ? | . | . | -31% | -36%
